This is an account of results in PubChem BioAssay (NCATS).

Records with an inconclusive call do not appear. Where a call stands in place of a potency, no number is given. Activity calls are given as the source filed them. Calls follow the shape of the dose curve; as a rule, active = well fitted inhibition curve with a large enough effect; inconclusive = small, poorly fitted or top-dose-only effect; inactive = no such curve, though single readings can be large or run the other way.
Potency is read from the fitted curve at half-maximal effect.

The target of the assay is Cytochrome P450 2C19 (Homo sapiens) (UniProt P33261). Put plainly: qHTS Assay for Inhibitors and Substrates of Cytochrome P450 2C19 (AID 899). Also: nearly all actives have a fitted effect of over 60% in size. The following applies: recombinant CYP2C19, luciferin-H EGE luminescence; series mostly up to 57.1 µM. On the procedure: NIH Molecular Libraries Screening Centers Network [MLSCN]
Chain of Cytochrome P450 2C19 (Homo sapiens) (P33261 whole entry, looked up): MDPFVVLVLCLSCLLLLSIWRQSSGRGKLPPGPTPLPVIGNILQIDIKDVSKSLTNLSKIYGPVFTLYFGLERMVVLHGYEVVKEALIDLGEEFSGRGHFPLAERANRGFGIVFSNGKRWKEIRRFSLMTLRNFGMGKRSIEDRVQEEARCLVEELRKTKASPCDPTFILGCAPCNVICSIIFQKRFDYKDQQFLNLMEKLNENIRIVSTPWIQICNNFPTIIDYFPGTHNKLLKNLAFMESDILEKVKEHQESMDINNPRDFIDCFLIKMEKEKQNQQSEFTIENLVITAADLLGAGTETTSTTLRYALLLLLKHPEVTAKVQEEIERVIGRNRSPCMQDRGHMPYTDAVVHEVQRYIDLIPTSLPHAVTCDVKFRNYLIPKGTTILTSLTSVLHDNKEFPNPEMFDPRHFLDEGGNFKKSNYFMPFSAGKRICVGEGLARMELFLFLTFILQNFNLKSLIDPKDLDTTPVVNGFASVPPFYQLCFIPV
NIH Chemical Genomics Center [NCGC]
The P450 gene superfamily is involved in the metabolism and clearance of xenobiotics. This assay used human CYP2C19 to measure the hydroxylation of ethylene glycol ester of 6' deoxyluciferin (Luciferin-H EGE; […]) to luciferin. The luciferin is then measured by luminescence after the addition of a luciferase detection reagent. Luciferin-H EGE concentration in the assay was equal to its KM for CYP2C19. Inhibitors and some substrates limit the production of luciferin, and decrease measured luminescence.
NCGC Assay Protocol Summary:
Two uL of enzyme and substrate mix (final concentrations: 5nM CYP2C19, 10uM Luciferin-H EGE, 50mM KPO4) were dispensed into a white, solid bottom 1536-well microtiter plate. 23nL of compound was transferred by a pin tool. The plate was incubated at 37C for 10 min. Two uL of an NADPH regeneration solution (Promega supplied reagent) was dispensed and the reaction was allowed to continue for 60 min at 37C. Then the reaction was stopped by reconstituted luciferin detection buffer. After another 20 min of incubation the plate was read on the ViewLux (Perkin Elmer) at 60 sec exposure and 2x2 binning. This protocol was carried out with Promega-Glo reagents and further information can be found at http://www.promega.com/tbs/tb325/tb325.pdf. Data were normalized to the to AC100 inhibition (57uM ketoconazole).
Keywords: P450, CYP2C19, Luciferase, MLSMR, MLSCN, NIH Roadmap, qHTS, NCGC
In the case of `CC[C@@H]1OC(=O)[C@@H](C)[C@H](O[C@@H]2C[C@@](C)(OC)[C@@H](O)[C@H](C)O2)[C@H](C)[C@H](O[C@@H]2O[C@@H](C)C[C@@H](N(C)C)[C@H]2O)[C@@](C)(O)C[C@H](C)C(=O)[C@@H](C)[C@H](O)[C@@]1(C)O`, the Potency result is “inactive”. Same read-out and setting: under `Cn1ccc(O)c(C#N)c1=O` stands “inactive”; under `CC(C)C[C@@H](CC(=O)N[C@@H](CCC(=O)O)CC(=O)O)NC(=O)[C@@H]1CNCC[C@H]1NC(=O)C[C@@H](NC(=O)C[C@H](Cc1ccccc1)NC(=O)[C@@H]1CNCC[C@H]1N)C(C)C`, “inactive”. Still for that read-out and setting: under `CCC/C=C(\CCC)C(NS(=O)(=O)c1ccc(C(F)(F)F)cc1)c1ccc(-c2ccccc2)cc1` (stereo not given) stands 7.94 µM (active); under `CC(C)C[C@@H](CC(=O)N[C@@H](CCCN)CC(=O)N[C@@H]1CCNC[C@H]1C(=O)N[C@H](CC(=O)N[C@@H](CCC(=O)O)CC(=O)O)CC(C)C)NC(=O)[C@@H]1CNCC[C@H]1N`, “inactive”; under `CCCC[C@@H]1C[C@H]1C(NC(=O)c1ccccc1)c1ccccc1` (stereo not given in full), 0.398 µM (active). Still for that read-out and setting: with `O=c1cc(-c2ccccc2O)oc2c(O)c(O)ccc12` the figure was 1.26 µM (active); with `CC(C)C[C@@H](CC(=O)N[C@@H](CCCN)CC(=O)N[C@@H]1CCNC[C@H]1C(=O)N[C@H](CC(=O)N[C@@H](CCC(=O)O)CC(=O)O)CC(C)C)NC(=O)[C@@H]1CCCC[C@H]1N`, 15.8 µM (active). For the compound `CC(C)[C@@H](CC(=O)N[C@@H]1CCNC[C@H]1C(=O)N[C@H](CC(=O)N[C@@H](CCC(=O)O)CC(=O)O)Cc1c[nH]c2ccccc12)NC(=O)C[C@H](CO)NC(=O)[C@@H]1CCCC[C@H]1N`, the Potency result is “inactive”. On the same count and under the same terms, under `CC(C)[C@@H](CC(=O)N[C@@H]1CCCC[C@H]1C(=O)N[C@H](CC(=O)N[C@@H](CCC(=O)O)CC(=O)O)Cc1ccccc1)NC(=O)C[C@H](CO)NC(=O)[C@@H]1CNCC[C@H]1N` stands “inactive”; under `CC(C)[C@@H](CC(=O)N[C@@H]1CCNC[C@H]1C(=O)N[C@H](CC(=O)N[C@@H](CCC(=O)O)CC(=O)O)Cc1ccccc1)NC(=O)C[C@H](Cc1c[nH]c2ccccc12)NC(=O)[C@@H]1CNCC[C@H]1N`, “inactive”; under `C=C1C(=O)O[C@H]2C[C@@]3(C)CCCC(=C)[C@@H]3C[C@H]12`, 2.51 µM (active). The same measure, in the same setting: with `O=C(Cc1ccccc1I)Nc1ccccc1` the figure was 6.31 µM (active); with `CC[C@@H]1[C@H]2CCCCN3[C@@H]2[C@@H](C[C@H]3[C@@H]2C[C@H](C)C(=O)O2)[C@@H]2[C@H]1OC(=O)[C@H]2C`, “inactive”. Take `CC(C)C[C@@H](CC(=O)N[C@H](CC(=O)N[C@@H]1CCNC[C@H]1C(=O)N[C@H](CC(=O)N[C@@H](CCC(=O)O)CC(=O)O)Cc1c[nH]c2ccccc12)C(C)C)NC(=O)[C@@H]1CNCC[C@H]1N`: the Potency entry was “inactive”. In the case of `COC(=O)[C@@H]1C[C@H]1[C@@H](NC(=O)c1ccccc1)c1ccccc1`, the Potency was 1.26 µM (active). On the same count and under the same terms, with `CC(C)C1=CC2=CC[C@H]3[C@@](C)(CCC[C@]3(C)C(=O)O)[C@@H]2CC1` the figure was 25.1 µM (active); with `CCCC[C@@H]1C[C@H]1C(NC(=O)c1ccco1)c1ccccc1` (stereo not given in full), 1.26 µM (active); with `OC[C@@H]1O[C@@H](n2cnc3c(NCc4ccco4)ncnc32)[C@H](O)[C@H]1O`, “inactive”. Still for that read-out and setting: under `CC(C)[C@@H](CC(=O)N[C@@H]1CCNC[C@H]1C(=O)N[C@H](CC(=O)N[C@@H](CCC(=O)O)CC(=O)O)Cc1c[nH]c2ccccc12)NC(=O)C[C@H](Cc1c[nH]c2ccccc12)NC(=O)[C@@H]1CCCC[C@H]1N` stands “inactive”.

`CC(C)C[C@@H](CC(=O)N[C@@H](CCCN)CC(=O)N[C@@H]1CCNC[C@H]1C(=O)N[C@H](CC(=O)N[C@@H](CCC(=O)O)CC(=O)O)Cc1c[nH]c2ccccc12)NC(=O)[C@@H]1CNCC[C@H]1N`: the Potency result was “inactive”. Regarding `CC(C)[C@@H](CC(=O)N[C@@H]1CCNC[C@H]1C(=O)N[C@H](CC(=O)N[C@@H](CCC(=O)O)CC(=O)O)Cc1c[nH]c2ccccc12)NC(=O)C[C@H](CO)NC(=O)[C@@H]1CNCC[C@H]1N`, the Potency entry was “inactive”.

Regarding `COC(=O)[C@@]1(Cc2ccc(F)cc2)[C@H]2c3cc(C(=O)N4CCCC4)n(CCc4ccc(OC)c(Br)c4)c3C[C@H]2CN1C(=O)c1ccccc1`, the Potency was 5.01 µM (active). For the compound `COc1ccc2c(c1)[C@]1(C)CCC[C@](C)(CO)[C@@H]1CC2`, the Potency is 3.16 µM (active).

Consider `COc1ccc2c(=O)cc(-c3ccccc3)oc2c1O`, for which the Potency was 5.01 µM (active). As to `CCCC[C@@H]1C[C@H]1C(NC(=O)c1ccco1)c1ccc(Cl)cc1` (stereo not given in full), the Potency was 0.316 µM (active). As to `NCCC[C@@H](CC(=O)N[C@@H]1CCNC[C@H]1C(=O)N[C@H](CC(=O)N[C@@H](CCC(=O)O)CC(=O)O)Cc1c[nH]c2ccccc12)NC(=O)C[C@H](Cc1c[nH]c2ccccc12)NC(=O)[C@@H]1CCCC[C@H]1N`, the Potency result was “inactive”. Still for that read-out and setting: under `O[C@@H]1CC[C@H]2Cc3ccccc3N=C21` stands “inactive”; under `CC(C)C[C@@H](CC(=O)N[C@H](CC(=O)N[C@@H]1CCCC[C@H]1C(=O)N[C@H](CC(=O)N[C@@H](CCC(=O)O)CC(=O)O)CC(C)C)C(C)C)NC(=O)[C@@H]1CCCC[C@H]1N`, “inactive”.

Take `NCCC[C@@H](CC(=O)N[C@@H]1CCNC[C@H]1C(=O)N[C@H](CC(=O)N[C@@H](CCC(=O)O)CC(=O)O)Cc1ccccc1)NC(=O)C[C@H](CO)NC(=O)[C@@H]1CCCC[C@H]1N`: the Potency entry was “inactive”. The same measure, in the same setting: with `COC(=O)[C@@]1(Cc2ccc(OC)cc2)[C@H]2c3cc(C(=O)N4CCCC4)n(CCc4c[nH]c5cc(F)ccc45)c3C[C@H]2CN1C(=O)c1ccccc1` the figure was 3.98 µM (active); with `CCCC1(C(=O)OC)C=C2C(=C(c3ccccc3)C(=O)C2C)CN1` (stereo not given), 7.94 µM (active). On the same count and under the same terms, with `CC(=O)c1c(O)c(C)c(O)c2c1OC1=CC(=O)[C@H](C(C)=O)C(=O)[C@]12C` the entry was “inactive”; with `O=c1c(O)c(-c2ccc(O)c(O)c2)oc2c(OC[C@H]3O[C@@H](O)[C@@H](O)[C@H](O)[C@@H]3O)c(O)cc(O)c12`, “inactive”; with `CCCC/C=C/C(NC(=O)Oc1cccc(C(F)(F)F)c1)c1ccccc1` (stereo not given), 3.16 µM (active). The same measure, in the same setting: under `Nc1ncnc2c1ncn2[C@@H]1O[C@@H](COP(=O)(O)OP(=O)(O)OP(=O)(O)OP(=O)(O)OC[C@@H]2O[C@@H](n3cnc4c(N)ncnc43)[C@@H](O)[C@H]2O)[C@H](O)[C@@H]1O` stands “inactive”.

As for `COc1cc2nc(N3CCN(C(=O)[C@H]4COc5ccccc5O4)CC3)nc(N)c2cc1OC`, the outcome was inactive. In the case of `CC(C)C[C@@H](CC(=O)N[C@H](CC(=O)N[C@@H]1CCNC[C@H]1C(=O)N[C@H](CC(=O)N[C@@H](CCC(=O)O)CC(=O)O)Cc1c[nH]c2ccccc12)C(C)C)NC(=O)[C@@H]1CCCC[C@H]1N`, the Potency entry is “inactive”. On the same count and under the same terms, with `CCc1cccc2c(-c3ccccc3)c3c(nc12)OCC3` the figure was 7.94 µM (active); with `CCCCC[C@H](O)c1cccc(OCc2ccc3ccccc3n2)c1`, 6.31 µM (active).
